Assay outcomes: PubChem, Center for Chemical Genomics, University of Michigan
The sample as a whole holds a higher share of hits than the screen did.
Dicer inh – human Dicer pre-microRNA cleavage inhibition. Q9UPY3. cat-ELCCA pre-miR-21 Dicer processing, chemiluminescence; active compounds read high. z-score at 25 µM. 6% of 47,000 active; in the data active = z-score above about 3, passing the limit was not always enough;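 note: plate controls were vehicle for no effect and no enzyme for full effect; higher signal means more uncleaved substrate so more Dicer inhibition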
Numbers without * were called inactive.

`COC(=O)C(=NNc1cc(C(F)(F)F)ccc1OCC(F)(F)F)C(=O)OC` gave Dicer inh -0.07.
Screening COc1cccc(C2C(C#N)=C3N=C(N)c4ccccc4N3C3=C2C(=O)CCC3)c1OC (stereo unspecified) returned Dicer inh -2.4.
Screening Fc1ccccc1NC(=S)N/N=C/c1cccc2ccccc12 returned Dicer inh 3.4*.
For COC(=O)c1c(NC(=O)Nc2cccc(Cl)c2)sc2c1CCCC2 the results were Dicer inh 3.4*.
Cc1cccc(NC(c2ccc3c(c2)OCO3)c2ccc3cccnc3c2O)n1 (stereo unspecified) was read as Dicer inh 2.3.
`CCc1ccc(S(=O)(=O)N2CCN(S(=O)(=O)c3ccc(CC)cc3)C(C)C2)cc1` (stereo unspecified) gave Dicer inh -0.71.
Cc1cc(=O)[nH]c(N/N=C\c2cccc3ccccc23)n1 was read as Dicer inh 3.3*.
`CCOC(=O)c1ccc2c(c1)[C@@H]1C=CC[C@@H]1[C@H](c1cccnc1)N2` gave Dicer inh 0.79.
COC(=O)c1nn(-c2ccc(F)cc2)ccc1=O was read as Dicer inh -0.48.
Screening CN(C)/C=C1\CCCc2ccccc2C1=O returned Dicer inh 3.4*.
Screening COc1ccc(NS(=O)(=O)c2cccc(S(=O)(=O)c3ccc(Cl)cc3)c2)cc1 returned Dicer inh 3.4*.
Screening Cc1ccc(Cc2cn3cc(-c4ccc(Br)cc4)nc3s2)cc1 returned Dicer inh -0.39.
For CN(C)/C=C1\SCc2ccccc2C1=O the results were Dicer inh -1.5.
O=c1nc(/C=C/c2ccc(O)c(O)c2)oc2ccccc12 was read as Dicer inh 4*.
CCn1c2ccccc2c2cc(NC(=O)C(=O)NCC3CCCO3)ccc21 (stereo unspecified) was read as Dicer inh 1.8.
`CC(=N\Nc1c(Cl)cc(Cl)cc1Cl)/C(=N\O)C(=O)Nc1ccccc1` gave Dicer inh 3*.
`Cc1onc(-c2ccccc2)c1C(=O)NC1CCSC1=O` (stereo unspecified) gave Dicer inh -0.7.
For O=C1CC(Cc2ccc(Cl)cc2)C(=O)N1c1ccccn1 (stereo unspecified) the results were Dicer inh -0.83.
For O=[N+]([O-])c1cc(Br)c(Oc2cncc(Cl)c2)cc1Oc1cncc(Cl)c1 the results were Dicer inh -1.4.
`CCOC(=O)N1CCN(CC(O)COc2cc(C)ccc2C(C)C)CC1` (stereo unspecified) gave Dicer inh 3.5*.
Screening Fc1cccc(-c2nn3c(Cc4ccccc4)nnc3s2)c1 returned Dicer inh 2.4.
Screening COc1ccc(CCNS(=O)(=O)c2ccc(-c3csc(C)n3)s2)cc1OC returned Dicer inh -0.24.
Cc1ccnc(NC(c2ccc(N(C)C)cc2)c2ccc3ccc(C)nc3c2O)c1 (stereo unspecified) was read as Dicer inh 1.
For CS(=O)(=O)N(Cc1ccccc1)Cc1ccc2c(c1)OCO2 the results were Dicer inh 0.84.
`CC(=O)Oc1cccc(N2Cc3ccccc3C2=O)c1` gave Dicer inh -0.54.
Screening C=CCn1c(SCC(=O)OCC)nc2c(c1=O)C1(CCCC1)Cc1ccccc1-2 returned Dicer inh 0.86.
CCCOc1ccc(N2C(=O)CC(SCCN)C2=O)cc1 (stereo unspecified) was read as Dicer inh -0.11.
c1ccc2c(-c3csc(-c4ccc5c(c4)OCCO5)n3)coc2c1 was read as Dicer inh -0.58.
For CCCN1C(=O)C(=O)c2ccccc21 the results were Dicer inh -0.36.
For Cn1c(-c2ccc(F)cc2)cnc1NCc1ccccc1F the results were Dicer inh 1.6.
Screening CC(C)(C)c1ccc(N=C(C#N)C2=C(O)c3ccccc3C2=O)cc1 returned Dicer inh 3.1*.
Screening N#Cc1sc(-c2ccc(F)cc2)cc1N=Cc1cccc([N+](=O)[O-])c1 returned Dicer inh 0.14.
Screening CCOC(=O)c1[nH]c(C)c(C(=O)OCC)c1CC returned Dicer inh 0.48.
Cn1ncc(C(=O)O)c1NNC(=O)CCC(=O)O was read as Dicer inh -0.05.
Screening c1ccc(Nc2nnc(-c3cccc4ccccc34)o2)cc1 returned Dicer inh 0.59.
Screening COc1ccc(C2CC(=O)C3=C(C2)Nc2ccccc2NC3c2coc3ccc(Cl)cc3c2=O)cc1 (stereo unspecified) returned Dicer inh 1.8.
`COc1cc(Cl)c(NS(=O)(=O)c2cc(C(F)(F)F)cc(C(F)(F)F)c2)c(OC)c1` gave Dicer inh 0.95.
For CC(C)Cc1ccc(C(C)/C(N)=N/O)cc1 (stereo unspecified) the results were Dicer inh -0.66.
Screening CC(=O)c1csc(Nc2c(C)cc(C)cc2C)n1 returned Dicer inh -0.05.
